# Measured values taken from PubChem BioAssay.
# The source made the active and inactive calls. Unless noted, the rule behind the calls is not given here.
# Experiments:
# [1] = test system: Wnt5a (protein binding on small-molecule microarray); experiment: Wnt5a binders on small-molecule microarray, primary screen, biophysical, 635/667 nm fluorescence (AID 1142); details: 635 nm fluorescence, higher = more signal;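 note: fluorescence read at 667 nm with signal to noise per printed feature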
# [2] = cell viability in Huh7 cells, primary screen, cytotoxicity control for HCV replication inhibitor project, CellTiter-Glo luminescence, basal, 48 h (AID 1143); details: Huh7 HCV replicon, higher = more signal, called active from +8 up or from −8 down;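 note: Huh7 hepatoma cells carrying a hepatitis C replication reporter with no stimulus; test concentration not given here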
# [3] = P. aeruginosa biofilm formation inhibitors, primary screen, PAO1 strain, BacTiter-Glo luminescence, LB-PBS (AID 1144); details: 12 h, higher = more signal
# [4] = CREB reporter modulators without forskolin, primary screen, cell-based, PC12, CRE-LacZ reporter, unstimulated (AID 1145); details: no forskolin, luminescence, 4.5 h, higher = more signal, called active from +8 up or from −8 down
# [5] = CREB reporter modulators under forskolin, primary screen, cell-based, PC12, CRE-LacZ reporter, forskolin-stimulated (AID 1146); details: luminescence, 4.5 h, higher = more signal, called active from +8 up or from −8 down;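 note: PC12 cells with 6xCRE LacZ reporter stimulated by forskolin 10 µM; beta-galactosidase reporter signal reflecting CREB driven transcription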
# [6] = biological target: Streptavidin (Streptomyces avidinii) (UniProt P22629); experiment: streptavidin binders on small-molecule microarray, primary screen, artefact control for SMM compound annotation, biophysical, 635/667 nm fluorescence (AID 1147); details: streptavidin binding, higher = more signal;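 note: signal reflects streptavidin binding to arrayed compounds as a control protein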
# Chain of Streptavidin (Streptomyces avidinii) (P22629 whole entry, looked up): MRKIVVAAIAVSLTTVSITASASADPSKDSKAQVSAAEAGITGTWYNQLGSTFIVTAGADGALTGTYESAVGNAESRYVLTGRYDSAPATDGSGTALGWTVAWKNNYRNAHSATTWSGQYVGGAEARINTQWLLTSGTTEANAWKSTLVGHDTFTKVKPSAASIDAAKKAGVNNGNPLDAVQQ
# [7] = small-molecule binders of probe aInhba, primary screen, biochemical, small-molecule microarray, 635/667 nm fluorescence (AID 1148); details: higher = more signal;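 note: score merges 667nm spot fluorescence with signal-to-noise for antibody binding to printed compounds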
# Torsin-1A (Homo sapiens) [8] = biological target: Torsin-1A (Homo sapiens) (UniProt O14656); experiment: torsin A binders from cell lysate, primary screen, small-molecule microarray, wild-type, 635/667 nm (AID 1149); details: COS7 hTOR1A-WT lysate, 635 nm fluorescence, higher = more signal
# Chain of Torsin-1A (Homo sapiens) (O14656 whole entry, looked up): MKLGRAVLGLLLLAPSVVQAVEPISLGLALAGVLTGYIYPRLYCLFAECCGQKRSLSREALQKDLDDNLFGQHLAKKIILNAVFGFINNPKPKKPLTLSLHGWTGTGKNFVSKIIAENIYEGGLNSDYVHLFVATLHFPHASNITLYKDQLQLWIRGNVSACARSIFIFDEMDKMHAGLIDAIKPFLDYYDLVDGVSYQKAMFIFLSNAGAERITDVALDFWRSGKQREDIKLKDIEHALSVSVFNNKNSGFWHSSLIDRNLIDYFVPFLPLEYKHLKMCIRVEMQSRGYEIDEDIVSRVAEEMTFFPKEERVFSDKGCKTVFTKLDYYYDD
# Torsin-1A (Homo sapiens) [9] = biological target: Torsin-1A (Homo sapiens) (UniProt O14656); experiment: small-molecule binders of mutant TOR1A in lysate, primary screen, cell lysate, small-molecule microarray, COS7 lysate, 635/667 nm fluorescence (AID 1150); details: COS7 hTOR1A mutant lysate, 635 nm fluorescence, higher = more signal;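 note: score pools 667 nm emission and signal to noise measuring lysate protein binding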
# [10] = test system: Sonic hedgehog protein (Shh); experiment: small-molecule binders of Shh protein, primary screen, biochemical, small-molecule microarray, 635/667 nm fluorescence (AID 1151); details: small-molecule microarray binding, 635 nm fluorescence; higher = more signal;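 note: Shh protein binding to compounds spotted on small-molecule microarray slides; score combines spot fluorescence intensity with signal-to-noise across triplicate slides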
Structure (SMILES),composite z-score [1],z-score [2],z-score [3],z-score [4],z-score [5],composite z-score [6],composite z-score [7],composite z-score (Torsin-1A (Homo sapiens) [8]),composite z-score (Torsin-1A (Homo sapiens) [9]),composite z-score [10]
Cc1cc2c(c(=O)o1)[C@@H](O)[C@H]1O[C@H]1C2=O,0.149,0.773 (inactive),0.0297 (inactive),-0.255 (inactive),0.0917 (inactive),0.361,0.0073,0.102,0.253,1.1
CCOC(=O)[C@H](Cc1ccccc1)NC(=O)CCC1CC(OC(=O)NCCc2ccc(F)cc2)CC2(CCCC(COC(=O)NCCc3ccccc3OC)O2)O1 (stereo not given in full),0.359,-0.131 (inactive),0.248 (inactive),0.198 (inactive),-0.099 (inactive),0.536,-0.0897,0.196,0.721,1.54
COc1ccc(C#C[C@@H]2C=C[C@H](OC(C)=O)[C@@H](COC(C)=O)O2)cc1,0.392,-3.46 (inactive),0.132 (inactive),0.291 (inactive),1.08 (inactive),0.271,0.0442,0.244,0.267,0.882
CO[C@@H]1COC(=O)CC=C[C@@H](C)[C@H](OC)COC(=O)[C@@H](C)COC(=O)CC=C[C@H]1C,-0.451,-0.128 (inactive),0.416 (inactive),0.518 (inactive),-0.14 (inactive),0.0524,-0.266,1.4,0.381,1.68
CCC=CCCC(OC(=O)c1ccc(Br)cc1)C1=CCCCC1=O (stereo not given),-0.0451,-1.29 (inactive),1.45 (inactive),-0.158 (inactive),3.09 (inactive),0.148,-0.195,1.08,1.87,1.46
C[C@H]1CC[C@H]2C(=O)OC(CO)CN2[C@@H]1c1ccc(Br)cc1 (stereo not given in full),0.0096,0.131 (inactive),-1.21 (inactive),-0.527 (inactive),-1.43 (inactive),-0.281,-0.253,0.21,0.002,0.661
COc1ccc(O[C@H]2C=C[C@@H](c3ccccc3)O[C@@H]2CON=CC[C@@H]2C=C[C@H](OC(C)=O)[C@@H](COC(C)=O)O2)cc1,0.0129,-1.06 (inactive),-0.705 (inactive),1.15 (inactive),0.222 (inactive),3.65,-0.176,-0.107,-0.26,0.328
CC(=O)OC[C@H]1O[C@H](C#Cc2ccccc2)C=C[C@@H]1OC(C)=O,-0.118,-2.96 (inactive),0.908 (inactive),-0.256 (inactive),3.76 (inactive),0.0752,-0.182,0.398,-0.0454,0.337
C#CCCCON=C1C[C@@H](O)[C@@H](O)[C@@H]2[C@@H]3C(=O)N(c4ccc(F)cc4F)C(=O)[C@@H]3CC[C@H]12,0.166,-1.71 (inactive),-0.203 (inactive),-0.475 (inactive),0.278 (inactive),-0.222,-0.183,0.696,1.31,0.782
O=C1CCCC(C2=CCCCC2=O)C1 (stereo not given),0.18,0.211 (inactive),0.0656 (inactive),0.019 (inactive),-0.222 (inactive),-0.15,-0.0288,0.217,0.37,0.626
CO[C@H]1COC(=O)[C@@H](C)COC(=O)[C@@H](OCc2ccccc2)C=C[C@@H]1C,0.007,-0.0174 (inactive),0.304 (inactive),-0.0293 (inactive),-0.803 (inactive),-0.136,-0.016,0.743,-0.253,0.214
CO[C@H]1COC(=O)[C@H](C)NC(=O)[C@@H](C)COC(=O)[C@H]2CCCN2C(=O)CC=C[C@H]1C,0.139,0.191 (inactive),-0.312 (inactive),-0.906 (inactive),-0.432 (inactive),-0.323,-0.121,-0.0249,0.182,1.4
C#CCCCON=C1C[C@@H](O)[C@@H](O)[C@@H]2[C@@H]3C(=O)N(CC)C(=O)[C@@H]3CC[C@@H]12,-0.0855,0.0213 (inactive),-0.327 (inactive),-0.116 (inactive),-0.14 (inactive),-0.0757,-0.181,0.787,0.555,1.2
CCOC(=O)[C@H](CC(C)C)NC(=O)CCC1CC(OC(=O)NCCc2ccc(F)cc2)CC2(CCCC(COC(=O)NCCOc3ccccc3)O2)O1 (stereo not given in full),0.32,-1.81 (inactive),-0.446 (inactive),0.469 (inactive),0.127 (inactive),0.939,0.336,0.0137,0.15,1.01
COC(=O)[C@H](C)NC(=O)CCC1CC(OC(=O)NCc2cccc3ccccc23)CC2(CCCC(COC(=O)NCC(c3ccccc3)c3ccccc3)O2)O1 (stereo not given in full),0.345,-0.145 (inactive),-0.155 (inactive),-0.437 (inactive),2.17 (inactive),-0.244,-0.11,0.113,0.452,0.759
O=C1C[C@@H](O)[C@@H](O)[C@@H]2[C@@H]3C(=O)N(c4cccc(Oc5ccccc5)c4)C(=O)[C@@H]3CC[C@H]12,0.114,0.393 (inactive),0.247 (inactive),2.51 (inactive),0.287 (inactive),0.0742,-0.183,0.162,0.331,0.669
CCOC(=O)[C@H](CC(C)C)NC(=O)CCC1CC(OC(=O)NCCc2ccc(F)cc2)CC2(CCCC(COC(=O)NCCc3ccccc3OC)O2)O1 (stereo not given in full),0.145,-0.451 (inactive),-0.256 (inactive),1.64 (inactive),0.135 (inactive),0.805,-0.0736,0.0877,0.528,0.567
CSCC[C@@H]1NC(=O)CC=C[C@@H](C)COC(=O)[C@@H](C)COC1=O,-0.0993,-0.184 (inactive),0.117 (inactive),-0.476 (inactive),-0.846 (inactive),-1.03,-0.0736,2.66,2.1,1.81
CO[C@H]1COC(=O)CCC[C@@H](C)[C@H](OC)COC(=O)[C@@H]2CCCN2C(=O)CC=C[C@@H]1C,0.236,-0.717 (inactive),0.55 (inactive),-0.385 (inactive),-0.0072 (inactive),-0.44,-0.101,2.64,1.05,2.06
CC1O[C@H]2C3=C(C(=O)[C@@H]4O[C@@H]4[C@H]3O)[C@@H]1C1[C@@H](C)OC=C3[C@H](O)C4O[C@@H]4C(=NOCc4ccccc4)[C@]312 (stereo not given in full),0.161,-3.64 (inactive),0.933 (inactive),2.18 (inactive),6.5 (inactive),-0.438,-0.0963,1.66,-0.073,0.242
CC(C)CON=C1C[C@@H](O)[C@@H](O)[C@@H]2[C@@H]3C(=O)N(C4CCCCC4)C(=O)[C@@H]3CC[C@H]12,0.298,0.0498 (inactive),-0.52 (inactive),1.7 (inactive),-0.061 (inactive),0.451,0.125,0.792,0.375,0.72
CC(C)(C)N1C(=O)[C@H]2[C@H]3[C@H](O)[C@H](O)CC(=O)[C@H]3CC[C@H]2C1=O,-0.0509,-1.06 (inactive),0.925 (inactive),0.62 (inactive),0.95 (inactive),-0.0955,-0.0405,0.128,0.29,0.696
COc1ccc(O[C@H]2C=C[C@@H](c3ccccc3)O[C@@H]2CON=C(C)C)cc1,-0.0515,0.361 (inactive),-0.385 (inactive),0.113 (inactive),0.177 (inactive),0.446,-0.004,-0.0422,-0.222,-0.114
COC(=O)NCC=Cc1nc(CCCO)co1,0.134,-0.068 (inactive),0.633 (inactive),0.286 (inactive),-0.0562 (inactive),0.362,-0.353,0.519,0.802,0.883
COc1ccc(O[C@H]2C=C[C@@H](c3ccccc3)O[C@@H]2COC(=O)CCC(C)=NOC[C@@H](O)[C@H]2O[C@@H]3OC(C)(C)O[C@@H]3[C@H]2O)cc1,0.383,-0.119 (inactive),-0.108 (inactive),-1.14 (inactive),-0.866 (inactive),1.15,-0.0963,0.624,0.891,1.14
CCCNC(=O)OC[C@H]1O[C@H](CCON=C(C)CCN2CCc3nc(CC)c(CC)cc3C2)C=C[C@@H]1Oc1ccc(OC)cc1,-0.0552,-2.1 (inactive),-0.546 (inactive),10.3 (active),0.82 (inactive),0.333,-0.0405,0.686,0.481,0.391
CC(=O)OC[C@H]1O[C@H](CCON=C2[C@H]3CCn4c(=O)n(-c5ccccc5)c(=O)n4[C@H]3[C@H](O)[C@@H]3O[C@H]23)C=C[C@@H]1OC(C)=O,0.282,-1.89 (inactive),2.23 (inactive),-0.152 (inactive),-0.0763 (inactive),-0.0465,-0.0791,-0.299,0.0319,0.789
O=C1[C@H]2[C@H]3[C@H](O)[C@H](O)CC(=NOC[C@@H](O)COCc4ccco4)[C@H]3CC[C@H]2C(=O)N1Cc1ccccc1,-0.0661,-0.734 (inactive),0.448 (inactive),-0.474 (inactive),0.479 (inactive),-0.68,-0.182,0.246,0.462,1.38
CCN1C(=O)[C@H]2[C@H]3[C@H](O)[C@H](O)CC(=O)[C@@H]3CC[C@H]2C1=O,0.0774,0.213 (inactive),-0.402 (inactive),-0.293 (inactive),-0.69 (inactive),0.253,-0.0719,-0.109,0.344,0.694
